D1 antagonist – Antagonist of Human D 1 Dopamine Receptor: qHTS. activity change, negative = inhibition, % at 10 µM. D(1A) dopamine receptor (Homo sapiens), P21728. actives 3.2% (n = 360,000). AID 504652, 2011. HEK293 TREx D1 cells, calcium flux, dopamine EC80; stronger effect = lower value; in the data active = activity change below about -30%; also: % is scaled to controls: 0 for no effect and ±100 for the full control effect
Target sequence (P21728 whole entry, looked up): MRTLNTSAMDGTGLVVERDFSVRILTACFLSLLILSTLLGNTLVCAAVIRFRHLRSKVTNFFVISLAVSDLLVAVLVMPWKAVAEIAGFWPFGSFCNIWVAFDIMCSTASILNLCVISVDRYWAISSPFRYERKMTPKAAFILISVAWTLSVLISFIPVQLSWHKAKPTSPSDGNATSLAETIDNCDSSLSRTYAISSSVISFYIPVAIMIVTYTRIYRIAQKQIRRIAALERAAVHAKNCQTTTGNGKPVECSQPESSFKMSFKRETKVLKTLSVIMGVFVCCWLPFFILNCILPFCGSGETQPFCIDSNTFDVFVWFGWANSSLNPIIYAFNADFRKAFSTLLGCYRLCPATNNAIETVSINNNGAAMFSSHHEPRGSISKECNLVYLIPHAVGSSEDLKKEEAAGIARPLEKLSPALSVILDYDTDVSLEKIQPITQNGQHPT
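Using tetracycline-induced force-coupled D1 Hek293 cells and a calcium dye, signals were followed for 180 s after compound, then for 180 s after EC80 dopamine, to detect inhibitors.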
D1 PAM – Potentiators of Human D1 Dopamine Receptor: qHTS. AID 504651, 2011. HEK293 TREx D1 cells, calcium flux, dopamine EC20 potentiation. potentiation, % at 10 µM. actives 0.036% (n = 360,000). D(1A) dopamine receptor (Homo sapiens), P21728; in the data active = potentiation above about 30%; also: 0% is about no effect
D1 agonist – Allosteric Agonists of the Human D1 Dopamine Receptor: qHTS; D(1A) dopamine receptor (Homo sapiens), P21728; HEK293 T-REx D1 cells, calcium flux, agonist mode; activation, % at 2 µM; actives 1% (n = 360,000); AID 504660, 2011; in the data active = activation above about 30%; also: 0% is about no effect
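Tetracycline-induced HEK293 TREx D1 cells, force-coupled to calcium signalling, were dye-loaded with a no-wash calcium kit. Compound was pin-added after a 10 s baseline. Fluorescence was read kinetically at 1 cycle/s for 180 s, with calcium rises flagged as agonism.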
TRHR agonist-1 – qHTS for Small Molecule Agonists and Allosteric Enhancers of Human TRH Receptor: Primary Screen for Agonists. AID 493084, 2011. actives 0.18% (n = 360,000). TRHR cells, calcium flux fluo-8, FDSS agonist mode. Thyrotropin-releasing hormone receptor (Homo sapiens), P34981. activation, % at 2 µM; in the data active = activation above about 30%; also: 0% is about no effect
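TRHR-expressing cells loaded with fluo-8 calcium dye; 23 nL library compound pin-transferred, kinetic FDSS fluorescence (Ex 480/Em 530) recorded about 180 s for agonist-induced calcium release, before a 10 nM TRH EC20 addition for potentiator mode.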
TRHR enhancer-1 – qHTS for Small Molecule Agonists and Allosteric Enhancers of Human TRH Receptor: Primary Screen for Enhancers; TRHR cells, fluo-8 calcium fluorescence, EC20 TRH enhancement; enhancement, % at 2 µM; actives 0.66% (n = 360,000); in the data active = enhancement above about 30%; also: 0% is about no effect
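Enhancer read-out: after compound pinning and an initial kinetic agonist-mode read, an EC20 of TRH (10 nM final) was injected and fluo-8 calcium signal (Ex 480/Em 530) followed at 1 s/cycle for 100 cycles in TRHR-expressing cells.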
TRHR enhancer-2 – qHTS for Small Molecule Agonists and Allosteric Enhancers of Human TRH Receptor: Confirmation Screen for Enhancers; shares compounds with TRHR enhancer-1; TRH receptor cell assay, enhancer confirmation qHTS; activity change, negative = inhibition, % at 46.1 µM; 970 tested, under 10 active; AID 493076, 2011;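 also: compound effect scored on response to added TRH at EC20 of 10 nM; 0% is about no effect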
TRHR agonist-2 – qHTS for Small Molecule Agonists and Allosteric Enhancers of Human TRH Receptor: Confirmation Screen for Agonists. TRHR-expressing cells, agonist activation read-out. AID 493078, 2011. shares compounds with TRHR enhancer-1. Potency, µM (highest dose often 46.1 µM), for inactives: at the highest dose activation, actives largely listed as activators. actives 8% (n = 970); also: potency is read from the fitted curve at half-maximal effect; 0% is about no effect; nearly all actives have a fitted effect of over 75% in size
Starred values were filed as active, the others as inactive; ? = inconclusive; nt = no result shown. In the library only some 4.6% were active in any assay of this set; here they are far more common. Unless noted, calls follow the shape of the dose curve; as a rule, active = well fitted curve in the direction sought with a large enough effect; inconclusive = small, poorly fitted or top-dose-only effect, or another doubt; inactive = no such curve, though single readings can be large; an effect the other way counts as inactive or inconclusive.

SMILES	D1 antagonist	D1 PAM	D1 agonist	TRHR agonist-1	TRHR enhancer-1	TRHR enhancer-2	TRHR agonist-2
CCCCNC(=O)C1CCN(S(=O)(=O)c2ccc3c(ccn3CC)c2)CC1	2	-2	-1	0	5	nt	nt
Cc1ccc(C)c(N2CCN(CCCNC(=O)Nc3cc(Cl)ccc3C)CC2)c1	4	-1	7	0	-3	nt	nt
O=C(COc1ncnc2ccccc12)NCCc1ccccc1	-44*	-10	2	0	58*	-2	-1%
COc1ccc(N2C(=O)c3cccc4c(N(C)CCO)ccc(c34)C2=O)cc1	-3	-3	49*	35*	-10	-5	21µM*
COc1ccc(-c2nc3ccccc3nc2-c2ccc(OC)c(OC)c2)cc1OC	9	-3	5	0	20	nt	nt
COc1ccc(C(=O)N2CCOC2CNC(=O)C(=O)NCc2ccc(F)cc2)cc1 (stereo unspecified)	-28	-5	0	-1	4	nt	nt
Cc1ccc2nc(CSc3nnc4ccccn34)cc(=O)n2c1	-18	1	8	0	51*	-7	-1%
COc1ccc(C2C(C#N)=C(N)Oc3cc(N)ccc32)cc1 (stereo unspecified)	-3	-4	2	0	63*	7	-1%
CCCc1cnc2c(c1SCC(=O)Nc1ccccc1F)c(=O)n(C)c(=O)n2C	nt	0	4	0	-7	nt	nt
COc1ccc(CNC(=O)c2cc(C3CC3)nc3c2cnn3C(C)C)cc1	-5	-3	1	-1	43*	-12	?
Cc1ccc2[nH]c(=O)c3cc(C(=O)NCCc4ccc(Cl)cc4)sc3c2c1	-25	-1	3	2	57*	3	1%
O=C(COC(=O)Cc1c(F)cccc1Cl)NCCC1=CCCCC1	6	-11	20	4	-2	nt	nt
O=C(CNC(=O)c1ccco1)Nc1ccc(OC(F)F)cc1	6	-6	3	0	50*	-4	-1%
COc1ccc(Cn2c(O)c(/C=N/NC(=O)c3cccnc3)c3ccccc3c2=O)cc1	10	6	90*	57*	0	-2	21µM*
Cc1ccccc1C(=O)Nc1c(C(=O)N(CCN(C)C)Cc2ccco2)oc2ccccc12	-11	-5	10	1	-3	nt	nt
CCOC(=O)CN1C(=O)S/C(=C/C=C/c2ccc(N(C)C)cc2)C1=O	-18	-6	105*	32*	-6	-1	?
O=C1c2ccccc2C(O)N1c1ccccc1 (stereo unspecified)	3	-1	2	31*	-3	4	0%
CSCCC(NC(=O)c1ccc(Cl)cc1)C(=O)OCC(C)=O (stereo unspecified)	11	4	3	0	6	nt	nt
COc1ccccc1CN1C[C@@H]2C[C@@H](c3cccc(C)n3)N3CCC[C@@]23C1=O	-6	-3	2	-1	17	nt	nt
Cc1cccc(-n2ncc3c(N(C)C4CCCCC4)ncnc32)c1	-4	-2	4	-1	49*	-6	0%
COc1cccc(C2CC(c3ccc(NS(C)(=O)=O)cc3)=NN2C(=O)c2ccccc2)c1OC (stereo unspecified)	-21	-2	6	0	50*	-5	4%
Cc1ccc(-n2c(=O)c3c(cnn3C)n(CC(=O)Nc3c(C)cccc3C)c2=O)cc1	-3	0	-1	0	6	nt	nt
O=C(Cc1ccccc1)Nc1cccc([N+](=O)[O-])c1	6	-4	3	0	-2	nt	nt
CCn1c(SCC(=O)NCCc2ccccc2)nc2c(c1=O)SC(C)C2 (stereo unspecified)	80	10	21	0	1	nt	nt

Screens: PubChem, National Center for Advancing Translational Sciences (NCATS)
